tim23-1 inh: inhibits growth of tim23-1 mutant yeast; S. cerevisiae tim23-1 growth, BacTiter-Glo luminescence, 24 h; inhibition, % at 20 µM; actives 1.3% (n = 330,000); AID 463212;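 active = growth inhibition of the mutant yeast at or above 50%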;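 note: temperature-sensitive mutant grown at 25 °C; plate controls were DMSO-treated mutant yeast for no effect and medium wells lacking yeast for full effect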
SKKanGAS inh: inhibitors of SKKanGAS S. pyogenes growth in kanamycin (SK-promoter or general growth effect) | BacTiter-Glo, 6 h | inhibition, % at 7.5 µM | actives 1.3% (n = 300,000);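 active = mean replicate score, as percent of positive control median, at least 50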;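 note: strain carries kanamycin resistance gene driven by streptokinase promoter and grows in 40 µg/ml kanamycin; loss of luminescence reflects streptokinase promoter inhibition or plain growth inhibition; 0% = median of DMSO wells and 100% = positive control at its reference dose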
NLRP3 yeast inh: NALP3 inhibition in yeast | Yeast reconstituted NLRP3/ASC/caspase-1, beta-gal luminescence, 24 h | inhibition, % at 10 µM | AID 2825 | actives 0.39% (n = 330,000);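 active = inhibition of 50% or more; inactive = inhibition below 50%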;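 note: plate controls were induced DMSO wells for no effect and uninduced yeast grown without galactose for full effect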
NALP1 inh: blocks the NALP1 inflammasome reconstituted in yeast; S. cerevisiae NALP1/ASC/caspase-1 growth, X-gal OD620, 72 h; inhibition, % at 10 µM; actives 0.61% (n = 280,000); AID 2071; in the data active = inhibition mostly above about 24%, no sharp cut-off; inactive = mostly below about 32%
TIM10 inh: growth inhibitors of TIM10 yeast strain; S. cerevisiae TIM10 strain growth, BacTiter-Glo luminescence, 24 h; actives 1.4% (n = 330,000); inhibition, % at 10 µM; AID 463195;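 active = inhibition of 40% or more at the single tested concentration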;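 note: wild-type TIM10 isogenic control strain grown at permissive 25 °C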
tim10-1 inh: growth inhibitors of tim10-1 mutant yeast; S. cerevisiae tim10-1 ts strain growth, BacTiter-Glo, 24 h; inhibition, % at 20 µM; actives 2.2% (n = 330,000);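 active = inhibition of at least 40%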;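 note: mutant grown at 25 °C; 0% = DMSO wells with yeast and 100% = wells holding no yeast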
The depositor's hits bear a star; / = no result shown. In the library only some 4.9% were active in any assay of this set; here they are far more common.

SMILES | tim23-1 inh | SKKanGAS inh | NLRP3 yeast inh | NALP1 inh | TIM10 inh | tim10-1 inh
CCN1/C(=C/c2ccc3cc(C)ccc3[n+]2C)Sc2ccc3sccc3c21 | / | / | / | -27.7 | / | /
Cc1ccnc(NC(=O)c2ccc(C(=O)c3ccccc3)cc2)c1 | 27.2 | -14.6 | 19.9 | / | -4.4 | 8.9
CCCCCCCCCCCCCCCCn1cc[n+](CC(C)=O)c1 | / | / | / | 77.9* | / | /
CCc1ccc(NC(=O)c2ccccc2NC(=O)C2CCCO2)cc1 (stereo unspecified) | 23.1 | -7.5 | -12.6 | 42.8* | 24.6 | 29.8
Cc1ccc(NS(=O)(=O)c2ccc(C3CCCCC3)cc2)cc1 | 12.9 | 76.3* | 9.9 | 30.3 | 11.3 | 11.3
CCOc1ccc(/C=N/Nc2cc(N3CCOCC3)nc(C)n2)c(O)c1 | 41.7 | 65.5* | 30.2 | -9.8 | 18.6 | 4.6
CCCCOc1ccc(C(=O)NNC(=S)NC(=O)CC)cc1 | / | 96.7* | / | -7.7 | / | /
COc1cccc(C(=O)Nc2c3c(nn2-c2ccc(Cl)cc2)CS(=O)(=O)C3)c1OC | 21.5 | 4.1 | 6.1 | -1.5 | 19.1 | 19.1
COc1ccc(N2C(=O)CC(Sc3nccc(C)n3)C2=O)cc1 (stereo unspecified) | 20.2 | 5.4 | 8.1 | -1.9 | 9.1 | 14.4
CCCCn1c(O)c(N=NC(=O)c2ccccc2NS(=O)(=O)c2cccs2)c2ccccc21 | 0.1 | 71.2* | 4.2 | 27.4 | 14.9 | 13.2
CCc1c(C)nc2cc(-c3ccc(OC)c(OC)c3)nn2c1N1CCC(C)CC1 | 14.7 | 57.0* | 26.6 | -12.4 | 30.7 | 29.7
Cc1onc(-c2ccccc2)c1C(=O)NNC(=S)NC(=O)/C=C/c1cccs1 | 38.5 | 95.4* | 33.7 | 8.0 | 30.9 | 31.6
Cc1ccccc1OCC(=O)Nc1ccccc1C(=O)NC1CC1 | 9.7 | -15.3 | 24.9 | / | -5.9 | 9.9
O=C(/C=C/c1ccccc1)NC(=S)NNC(=O)c1cnccn1 | 33.3 | 63.8* | 9.8 | / | -3.6 | 8.5
CCc1nc(C)c(C(=O)N2CCCC(C(=O)Nc3cccc(-c4cccc(C)c4)c3)C2)o1 (stereo unspecified) | 11.7 | -3.9 | 12.8 | 11.2 | -15.3 | 26.8
O=C(Nc1ccc2c(c1)OCO2)c1ccc(Br)s1 | -13.8 | 1.5 | 32.7 | 17.8 | 1.5 | -32.0
Cc1cccc(C)c1C(OCCN(C)C)C1CCCCC1 (stereo unspecified) | 21.0 | -3.9 | 11.8 | 50.9* | 12.8 | 32.2
Brc1ccc(-c2nnc3ccc(N4CCN(c5ccccc5)CC4)nn23)cc1 | -11.6 | -6.9 | -1.6 | 29.6* | 6.9 | 23.1
Cc1cccc(C(=O)NNC(=O)c2csc(N3CCOCC3)n2)c1C | -8.6 | -11.7 | 3.1 | / | -4.2 | -8.2
O=C(Nc1cccc(S(=O)(=O)N2CCCCC2)c1)C1CCCN1S(=O)(=O)c1ccccc1F (stereo unspecified) | 17.7 | / | 5.7 | / | 9.4 | 8.9
COC(=O)C1N2C(=O)[C@@H](NC(=O)COc3ccccc3)[C@H]2SC1(C)C (stereo partly specified) | -2.9 | 96.2* | 12.3 | / | -9.5 | -7.8
C/C(=C/c1ccccc1)C(=O)N1CCN(c2ccccc2F)CC1 | 24.6 | 5.4 | 4.6 | 13.7 | -13.4 | 5.8
COc1ccc(/C=C(\C#N)C(=O)N=CN(C)C)cc1 | 13.7 | -9.1 | -6.8 | -5.8 | 8.0 | 19.8
Cc1nn(C)c(Cl)c1CN1CCCC(C(=O)Nc2ccc(-c3cscn3)cc2)C1 (stereo unspecified) | 8.9 | 50.1* | -2.8 | 23.5 | 5.7 | 16.1
COc1cc(F)ccc1CN1CCC(n2nccc2NC(=O)C2CCOC2)CC1 (stereo unspecified) | 11.7 | 52.0* | 4.5 | 18.4 | 5.8 | -3.9
SMILES | tim23-1 inh | SKKanGAS inh | NLRP3 yeast inh | NALP1 inh | TIM10 inh | tim10-1 inh
FC(F)(F)c1nc(N2CCN(c3ccccc3)CC2)nc2c1CCCCC2 | -4.4 | 68.4* | 10.2 | 12.8 | -6.2 | -7.6
N/C(=N\OC(=O)c1cccnc1)c1ccccc1Cl | 12.6 | -2.6 | 10.5 | -3.5 | 20.1 | 5.9
COc1ccc(N/N=C(\C#N)C(N)=O)cc1 | -138.6 | -3.2 | 6.5 | 16.6 | -146.9 | -81.4
COc1ccc(Cn2c(C3CCCCC3)nc3c(c(=O)c4ccccc4n3C)c2=O)cc1 | 10.0 | 70.5* | 1.1 | -9.0 | 4.4 | -7.1
O=c1c2ccccc2oc2ccc(-c3ccc4cc[nH]c4c3)cc12 | 20.2 | / | 35.4 | / | 5.0 | -4.4
COC(=O)C(C)(C)ONC(=O)Nc1ccccc1[N+](=O)[O-] | 2.1 | 7.1 | 8.6 | 6.8 | 2.0 | -0.5
COc1cccc(/C=C/c2ccc3cccc(O)c3n2)c1 | 22.0 | 98.1* | 6.4 | 10.9 | 15.3 | 17.5
O=C(NC(=S)Nc1ccc(N2CCOCC2)c(Cl)c1)c1cccs1 | 15.7 | 64.7* | 25.6 | 10.7 | 9.0 | 21.7
CCCN1CCN(CCCNC(=O)c2cc3c(=O)[nH]c4ccccc4c3s2)CC1 | 3.2 | -6.6 | 16.5 | 24.9* | 8.7 | 4.5
CCCSc1cc(N2CCCC2)nc(-c2ccccc2)n1 | -4.6 | 51.9* | 9.4 | 4.4 | 3.1 | 0.6
Cc1ccc(S(=O)(=O)N2CCC3(CC2)OCCN3S(=O)(=O)c2cccs2)cc1 | 38.1 | -6.5 | 11.6 | / | 5.4 | 34.6
Cc1ccccc1OCc1csc(N)n1 | -6.9 | 12.0 | 24.2 | 45.0* | -13.9 | -1.9
CN(C)S(=O)(=O)N1CCC(Oc2ccc(C(=O)NC3CCOC(C)(C)C3)cc2)CC1 (stereo unspecified) | 6.7 | 0.3 | 17.2 | -10.6 | -5.8 | -15.2
CCc1cc(=O)oc2c3c(cc(OCC(=O)N[C@H](C(=O)O)[C@H](C)CC)c12)OC(C)(C)CC3 | 19.2 | 14.3 | 1.9 | 18.6 | -7.8 | 12.1
Cc1cc(C)n(-c2nc(SCC(=O)Nc3nccs3)c3c4c(sc3n2)COC(C)(C)C4)n1 | -1.9 | 57.9* | 10.9 | 15.5 | 11.5 | -15.5
COc1ccc(C(NC(=O)C(C)C)c2ccc3cccnc3c2O)cc1 (stereo unspecified) | 38.3 | 54.7* | 7.8 | / | -46.2 | 3.7
CCOC(=O)c1cnc(-n2nc(C)cc2C)nc1NNc1cc(-c2ccccc2)nc(C)n1 | -14.0 | 102.5* | 11.4 | -8.4 | 1.8 | -5.7
CCCCCCCCCCCC(=O)NC(C(=O)O)C(O)c1ccccc1 (stereo unspecified) | 20.0 | -4.0 | 0.4 | 26.7* | 16.0 | 23.4
CC(OC(=O)Cn1cnc2c1c(=O)n(C)c(=O)n2C)C(=O)c1ccccc1 (stereo unspecified) | -5.2 | 7.0 | 4.5 | / | -4.6 | -1.1
CN1CCC(Oc2ccc(Sc3ccccc3)cc2)CC1 | 17.4 | -0.6 | 14.7 | 48.9* | 12.9 | 36.1
Cc1ccc(Nc2cc(C)nc3ncnn23)c(C)c1 | -0.4 | 1.8 | 14.0 | 8.1 | 0.5 | -8.4
CCOC(=O)C1CCN(C(=O)C2CCN(S(=O)(=O)c3cc(Cl)ccc3OCC)CC2)CC1 | 21.1 | -6.9 | 2.9 | -10.3 | 5.0 | 9.1
CCS(=O)(=O)N1Cc2ccccc2CC1C(=O)Nc1nnc(SCc2ccc(C#N)cc2)s1 (stereo unspecified) | 12.7 | 59.6* | 7.9 | 21.5 | 5.9 | 24.5
CS(=O)(=O)N1N=C(c2ccco2)CC1c1ccc(Cl)cc1 (stereo unspecified) | 7.8 | -5.4 | -7.1 | 66.4 | -4.1 | -1.6
C=CCn1c(O)c(N=NC(=O)c2ccccc2NS(=O)(=O)c2cccs2)c2ccccc21 | -1.9 | 33.5 | 6.9 | 24.8 | -1.6 | 15.2
